Bioassay records deposited in PubChem by ICCB-Longwood Screening Facility, Harvard Medical School.
Only some compounds are listed: those with a hit (about 0.36% of all), similar ones and a draw of the others.
Ba CapD inh – CapD enzyme inhibition; purified CapD enzyme, fluorescence intensity read-out; active compounds read low; z-score (concentration not given with the values); actives 0.23% (n = 140,000); in the data active means z-score mostly below about -2.9, no sharp cut-off; inactive means mostly above about -1.9
AID504770 – E. coli YBA685 growth inhibition, screen for V. cholerae RctB inhibitors. E. coli YBA685 rctB-dependent plasmid, OD600 growth, 3 h; active compounds read low. AID 504770. actives 0.27% (n = 130,000). z-score (no concentration beside the values); in the data active means z-score below about -2, passing the limit was not always enough
Large screens that a line does not name were inactive.

Cc1ccc(N2C3CCCCCN3CC2(O)c2ccc(Cl)cc2)cc1 (stereo not given)	none (no result: Ba CapD inh)
CCn1cc(C(=O)O)c(=O)c2cc(F)c(N3CCN(C(=O)c4ccc(F)cc4)CC3)cc21	AID504770 -3.65
CN(C(=O)C1CC1C(=O)O)C1CCN(Cc2c(Cl)cccc2Cl)C1 (stereo not given)	none (no result: AID504770)
COc1cccc(NC(=O)Cn2sc3ccccc3c2=O)c1	AID504770 -2.55 (no result: Ba CapD inh)
O/N=C1/CCCc2occc21	none
O=c1cc(CSc2nnnn2-c2ccccc2)nc(Nc2ccc(F)cc2)[nH]1	AID504770 -3.35
O=C(O)CN1C(=O)/C(=C\c2cc([N+](=O)[O-])ccc2O)SC1=S	Ba CapD inh -5.23 (no result: AID504770)
O=C(Nc1nc2ccc(Br)cc2s1)c1c(O)c2c(n(Cc3ccco3)c1=O)CCCC2	none (no result: AID504770)
COc1cc(/C=C(\C#N)C(=O)C(C)(C)C)ccc1O	none (no result: Ba CapD inh)
O=C1OC/C(=C(/O)c2ccccc2)C1=O	none
Cc1nc(C(=O)Nc2ccccc2Cl)nn1-c1cc(Cl)cc(Cl)c1	none (no result: AID504770)
Cc1ccc2nc(CSc3nnc(COc4ccccc4Cl)o3)cn2c1	none (no result: Ba CapD inh)
O=C1C=CC(=O)N1C1CC1	AID504770 -6.05 (no result: Ba CapD inh)
O=C1CCCC2=C1C(c1ccncc1)Nc1ccccc1N2 (stereo not given)	none
COc1c([N+](=O)[O-])cc(C(F)(F)F)cc1[N+](=O)[O-]	none (no result: AID504770)
NNc1nc2ccccc2[nH]c1=S	AID504770 -3.2
Cc1cccc2nc(CSC(=S)NCC3CCCO3)cn12 (stereo not given)	none
CCOC(=O)c1c(C)cc(C)[nH]c1=O	none
CCCN1C/C(=C\c2ccc(N(C)C)cc2)C(=O)/C(=C/c2ccc(N(C)C)cc2)C1	none
C=CCc1ccc(NC(C)=O)cc1O	none (no result: AID504770)
Cc1ccc(-c2csc3ncnc(N4CCC(O)CC4)c23)cc1	none
COC(=O)c1ccc(C2Oc3c(OC)cccc3C3CC(c4cccnc4)=NN32)cc1 (stereo not given)	none (no result: AID504770)
Cc1ccc(C)c(C(C)CN)c1 (stereo not given)	none (no result: Ba CapD inh)
CCn1cc(C(=O)NC2CCCCCC2)c(=O)c2cc(F)c(N3CCN(C(C)=O)CC3)cc21	none (no result: Ba CapD inh)
c1ccc2c(c1)sc1cccn12	none (no result: AID504770)
COc1ccc(Br)cc1C1Nc2ccc3ccccc3c2C2=C1C(=O)CC(c1ccccc1)C2 (stereo not given)	none (no result: AID504770)
CSc1sc(C(=O)NNC(=O)CCC(C)C)c2c1C1(CCC2)SCCS1	none (no result: AID504770)
COc1ccc2c(c1)C(C(C#N)C#N)c1c(nc(N)c(C#N)c1N)O2 (stereo not given)	AID504770 -3.05
COc1cccc(NC(=O)Cn2ccc3c(OC)cccc3c2=O)c1	none (no result: Ba CapD inh)
CC(C)N=C(N)/N=C(\N)Nc1ccc(Cl)cc1	none (no result: AID504770)
CN(C)c1ccc(-c2[nH]c(=S)[nH]c(=O)c2C#N)cc1	none
N#Cc1ccc(/C=N/n2c(-c3ccc(OC(F)F)cc3)csc2=NCCN2CCOCC2)cc1	none (no result: Ba CapD inh)
N#CC1=C(N)SC(c2cccs2)C(C#N)=C1N (stereo not given)	Ba CapD inh -5.11
N/C(=N/O)c1nn(-c2ccccc2)nc1N1CCCCC1	none
O=c1cc(CSc2nnnn2-c2ccccc2)[nH]c2nc3ccccc3n12	none
O=C(CCn1cccc1)NC1CC1	none
O=C1OC/C(=C(\O)c2ccc(Cl)cc2)C1=O	Ba CapD inh -5.44
CCc1ccc(C(=O)c2cc3ccc(O)cc3oc2=O)cc1	none
CCOC(=O)C(C)Sc1nnc(Cc2cc(=O)[nH]c(=O)[nH]2)n1-c1ccc(F)cc1 (stereo not given)	none
CCOC(=O)c1c(NC(C)=O)nc(SC)n1Cc1ccco1	Ba CapD inh -11
Cc1ccc(/C=C2/SC(=S)N(CCC(=O)N3CCOCC3)C2=O)cc1	Ba CapD inh -2.58
CCn1cc(C(=O)O)c(=O)c2cc(F)c(N3CCN(C(C)=O)CC3)cc21	AID504770 -3.05 (no result: Ba CapD inh)
CN1C(=O)C(=Cc2ccc(-c3cccc(C(=O)O)c3)o2)C(=O)N(C)C1=S	none
O=C(O)CC(C(=O)O)N1C(=O)/C(=C/c2ccc(-c3ccc(Br)cc3)o2)SC1=S (stereo not given)	Ba CapD inh -4.46 (no result: AID504770)
NNC(=S)Nc1ccc2c(c1)OCCO2	none (no result: AID504770)
O=C(CCC1CCCCC1)Nc1ccc(-c2cn3cccnc3n2)cc1	Ba CapD inh -4.46
Cc1ccccc1NS(=O)(=O)c1ccc(CCN2C(=O)c3cccnc3C2=O)cc1	none
CC(C(=O)Nc1ccc(S(N)(=O)=O)cc1)C1SC(=O)NC1=O (stereo not given)	none
CCOC(=O)c1c(NC(C)=O)nc(SC)n1Cc1cccs1	none
Nc1c(Nc2ccc(F)cc2)sc2c(O)cc(=O)[nH]c12	Ba CapD inh -4.11
O=C1C=C2C(=CCOC2O)O1 (stereo not given)	AID504770 -5.25
CCn1cc(C(=O)O)c(=O)c2cc(F)c(N3CCNCC3)nc21	AID504770 -3.55
Cc1nn(-c2ccccc2)c2sc(C#N)c(N)c12	none
CSCCC(C(=O)N1CCN(S(=O)(=O)c2ccccc2C#N)CC1)N1C(=O)c2ccccc2C1=O (stereo not given)	none (no result: Ba CapD inh)
O=C(c1ccc(N2CCCc3ccccc32)s1)N1CCCC1	AID504770 -2.2
CSC(=CC(=O)c1ccco1)SC	none
O=C1CC(c2ccccc2)Cc2c1cnn2-c1nc2ccccc2[nH]1 (stereo not given)	none (no result: Ba CapD inh)
O=C(O)c1ccc(NC2OC(CO)C(O)C2O)cc1 (stereo not given)	Ba CapD inh -6.54
CCc1cc2c(cc3c(=O)n(CC(=O)NC(C)c4ccc5c(c4)OCCO5)nc(CC)n32)s1 (stereo not given)	none
COc1ccc(-n2c(=O)c3c4c(sc3n3c(C)nnc23)CCCCC4)cc1	none (no result: AID504770)
COc1nc(Nc2ccccc2Cl)nc(OC)n1	none (no result: AID504770)
CCOc1cc(Br)c(Br)c(/C=C2\SC(=S)N(CC(=O)O)C2=O)c1O	Ba CapD inh -3.85 (no result: AID504770)
N#CC1=C(SCc2ccccc2)NC(=O)C(C#N)C1c1ccccc1Cl (stereo not given)	none
COc1ccc(/C=N/N=C(N)N)cc1OC	none
Cc1ccc(S(=O)(=O)NC(C)C(=O)N2CCN(c3cccc(Cl)c3)CC2)cc1 (stereo not given)	none
Cc1csc(N2C(=O)C=CC2=O)c1C(=O)c1ccccc1	none
Cc1oc(-c2ccc(Cl)cc2)nc1CN1CCC(C(=O)NCc2ccc3c(c2)OCO3)CC1	none
CCOC(=O)c1c(C)cc(C)[nH]c1=S	Ba CapD inh -4.85
COC(=O)C1C(=O)C2=C(CC1C)Nc1ccccc1NC2c1ccc(C)cc1 (stereo not given)	none (no result: Ba CapD inh)
COC(=O)CCCC1C2SCC(NC(=O)c3ccccc3)(C2=O)C2(O)C(NC(=O)c3ccccc3)CSC12 (stereo not given)	none (no result: AID504770)
Cc1nc2ccccc2[nH]c1=S	none (no result: Ba CapD inh)
CN(C)/C=C/C(=O)c1ccco1	Ba CapD inh -4.41
O=C1CSC(N=Nc2c(O)[nH]c3ccccc23)=N1	Ba CapD inh -4.12
CNc1sc2c(O)cc(=O)[nH]c2c1C#N	none
O=C(O)CC(C(=O)O)N1C(=O)/C(=C/c2ccc(Cl)cc2)SC1=S (stereo not given)	none (no result: AID504770)
COc1ccc(-c2cc(C(=O)NC(C)(C)CO)on2)cc1OC	none
O=C1/C(=C\O)CCc2occc21	Ba CapD inh -8.14
Cc1ccc(C)c(NC(=O)CN(C)C(=O)COc2ccccc2C#N)c1	AID504770 -3.5 (no result: Ba CapD inh)
Cc1cccc(/C=C2\Sc3ccc(C(=O)NCCC(C)C)cc3N(C)C2=O)c1	none
O=C1N=c2ccccc2=C1N=Nc1c(O)[nH]c2ccccc12	none
CCOc1cc2c(cc1OCC)C1C(C(=O)NCCC(C)C)c3ccccc3C(=O)N1CC2 (stereo not given)	AID504770 -2.9
COc1ccc2c(c1)C(C(C#N)C#N)C(C#N)=C(N)O2 (stereo not given)	AID504770 -2.4
O=C(c1ccccc1)c1cc2ccc(O)cc2oc1=O	Ba CapD inh -6.29
